Among the data in PubChem BioAssay (NCATS) are outcome and Potency values, retold here.

Results filed as inconclusive are left out. Calls of active or inactive are those of the source. Unless noted, calls come from the whole dose curve; as a rule, active = well fitted curve in the direction sought with a large enough effect; inconclusive = small, poorly fitted or top-dose-only effect, or another doubt; inactive = no such curve, though single readings can be large; an effect the other way counts as inactive or inconclusive.

Assay [1] has as its target Pyruvate kinase PKM (Homo sapiens) (UniProt P14618). Briefly: qHTS Assay for Activators of Human Muscle Pyruvate Kinase (AID 954; active = well fitted curve in the direction sought with a large enough effect, not every such curve was filed as active). The method in brief:
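Purified human PKM2 (0.1 nM) with 0.5 mM PEP (Km) and 0.1 mM ADP in 50 mM imidazole pH 7.2, KCl, MgCl2, 1 h at room temperature; ATP formed read by coupled luciferase luminescence. Normalized to no-enzyme/110 uM thiadiazolimine inhibition; 0.3 nM enzyme column for activation.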
(In general: In qHTS, concentration-response curves come from the screen itself.)

The nature of assay [2]: MultiTox-Fluor Cytotoxicity Assay - LYMP1-002 - Live Cells (AID 955). The method in brief:
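Human lymphoblastoid LYMP1-002 cells, 2500/well in complete medium, rested 5 hr at 37 C, then exposed to compounds for 16 hr at 37 C. Live-cell protease cleavage of GF-AFC read by fluorescence (Ex/Em 405/510) after 60 min at room temperature; AC50 from Hill fits.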

Assay [3] in a line: MultiTox-Fluor Cytotoxicity Assay - LYMP1-002 - Dead Cells (AID 960). Note: nearly all actives have a fitted effect of over 60% in size. The method in brief: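 Human lymphoblastoid cells (LYMP1-002), 2500/well in complete medium, were exposed to compounds for 16 hr at 37 C. Dead-cell protease activity was read as bis-AAF-R110 fluorescence (Ex/Em 485/520), normalized to DMSO and 15 uM tetraoctylammonium bromide; AC50 from Hill fits.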
Assay [4] in a line: MultiTox-Fluor Cytotoxicity Assay - LYMP1-003 - Dead Cells (AID 961). Note: nearly all actives have a fitted effect of over 70% in size. Note: potency is the fitted concentration of half-maximal effect. The method in brief: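 LYMP1-003 human lymphoblastoid cells (2500/well) exposed to compound 16 h at 37 C in complete medium; dead-cell protease read with bis-AAF-R110 fluorescence (Ex/Em 485/520) after 60 min at room temperature. Normalized to DMSO and 15 uM tetraoctylammonium bromide; AC50 from Hill fit.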

Assay [5] is described as follows: MultiTox-Fluor Cytotoxicity Assay - LYMP1-003 - Live Cells (AID 962).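 Note: cytotoxic hits lower the live-cell protease signal.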 The method in brief:
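LYMP1-003 human lymphoblastoid cells (2500/well) in complete medium were preincubated 5 hr at 37 C, then exposed to compounds for 16 hr at 37 C. Live-cell protease cleavage of GF-AFC read by fluorescence (Ex/Em 405/510); AC50 from Hill fits.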

Assay [6] can be described thus: Cell Viability - LYMP1-003 - Assay at 24 hr (AID 963). The method in brief:
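Human lymphoblastoid LYMP1-003 cells (2500/well) were rested 5 hr at 37 C, then exposed to compounds in complete medium for 24 hr at 37 C. Cellular ATP was quantified by CellTiter-Glo luminescence, and AC50 values came from Hill fits of concentration-response data.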

Assay [7] in a line: Cell Viability - LYMP1-003 - Assay at 40 hr (AID 964). Note: series mostly up to about 92 µM; nearly all actives have a fitted effect of over 60% in size. The method in brief:
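Human lymphoblastoid LYMP1-003 cells, 2500/well in complete medium, rested 5 hr at 37 C, then exposed to compounds for 40 hr at 37 C. Viability read as intracellular ATP by CellTiter-Glo luminescence; AC50 from Hill fits of concentration-response data.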

Assay [8] can be described thus: Cell Viability - LYMP2-003 (AID 965).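 Note: cells exposed to compounds for 24 h before reading; nearly all actives have a fitted effect of over 50% in size.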 The method in brief:
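CellTiter-Glo luminescence (cellular ATP) after 24 h compound exposure at 37 C in complete medium; 2500 cells/well, 5 h settling beforehand. Concentration-response fitted to standard Hill equation for AC50. Tetraoctylammonium bromide served as positive control.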

The nature of assay [9]: Cell Viability - LYMP2-004 (AID 966). Note: nearly all actives have a fitted effect of over 65% in size. The method in brief: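 Human lymphoblastoid cells (2500/well) in complete medium were treated with compounds for 24 hr at 37 C, then intracellular ATP was measured by CellTiter-Glo luminescence. AC50 values came from Hill-equation fits of concentration-response data.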
Assay [10] can be described thus: Cell Viability - LYMP2-005 (AID 967). Note: series mostly up to about 92 µM. The method in brief:
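Steps: seed 2500 LYMP2-005 cells/well, incubate 5 h at 37 C, add compound, incubate 24 h at 37 C, add CellTiter-Glo, wait 30 min at RT, read luminescence. Concentration-response data fitted to Hill equation for AC50.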

Assay [11] is described as follows: Cell Viability - LYMP2-009 (AID 968). Note: series mostly up to about 92 µM; nearly all actives have a fitted effect of over 55% in size.
The nature of assay [12]: Cell Viability - LYMP2-011 (AID 969). Note: nearly all actives have a fitted effect of over 60% in size. The method in brief:
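Human lymphoblastoid cells (2500/well) were plated in complete medium, preincubated 5 hr at 37 C, then exposed to compounds for 24 hr at 37 C. Intracellular ATP was read by CellTiter-Glo luminescence, and AC50 came from Hill-equation concentration-response fits.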

A short description of assay [13]: Cell Viability - LYMP2-013 (AID 970). Note: series mostly up to about 92 µM; nearly all actives have a fitted effect of over 55% in size. The method in brief: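 Human lymphoblastoid cells, 2500/well, were preincubated 5 hr at 37 C, then treated with compounds for 24 hr at 37 C in complete medium. Intracellular ATP was read by CellTiter-Glo luminescence; AC50 from Hill-equation fits of concentration-response data.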
The nature of assay [14]: Cell Viability - LYMP2-017 (AID 972). Note: series mostly up to about 92 µM; nearly all actives have a fitted effect of over 55% in size. The method in brief:
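Human lymphoblastoid cells (2500/well) were seeded in complete medium, held 5 hr at 37 C, then exposed to compounds for 24 hr at 37 C. Intracellular ATP was read by CellTiter-Glo luminescence after 30 min at room temperature, with AC50 values from Hill-equation fits.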

Assay [15] in a line: Cell Viability - LYMP2-019 (AID 973). Note: nearly all actives have a fitted effect of over 55% in size. The method in brief:
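Human lymphoblastoid cells were seeded at 2500 cells/well, preincubated 5 hr at 37 C, then exposed to compounds for 24 hr at 37 C in complete medium. Intracellular ATP was measured by CellTiter-Glo luminescence; AC50 from Hill fits.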

Assay [16] in a line: Cell Viability - LYMP2-021 (AID 974). The method in brief: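 Human lymphoblastoid cells (2500/well) were preincubated 5 hr at 37 C, then exposed to compounds for 24 hr at 37 C in complete medium. Intracellular ATP was read by CellTiter-Glo luminescence; AC50 came from Hill-equation fits of concentration-response data.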
Assay [17] can be described thus: Cell Viability - LYMP2-023 (AID 975). The method in brief:
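Human lymphoblastoid cells (2500/well) were preincubated 5 hr at 37 C, then exposed to compounds for 24 hr at 37 C in complete medium. Cellular ATP was read by CellTiter-Glo luminescence, and AC50 came from Hill-equation fits.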

Assay [18] in a line: Cell Viability - LYMP2-025 (AID 976). Note: series mostly up to about 92 µM. The method in brief: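 Human lymphoblastoid LYMP2-025 cells (2500/well) were pre-incubated 5 hr at 37 C, then treated with compounds for 24 hr at 37 C in complete medium. Viability was read as intracellular ATP by CellTiter-Glo luminescence; AC50 from Hill fits.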
The nature of assay [19]: Cell Viability - LYMP2-002 (AID 977). Note: series mostly up to about 92 µM. The method in brief: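 Human lymphoblastoid LYMP2-002 cells, 2500 per well, exposed to compounds for 24 h at 37 C in complete medium; viability read as intracellular ATP by CellTiter-Glo luminescence, AC50 from Hill fits.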
Assay [20] is described as follows: Cell Viability - LYMP2-006 (AID 978). Note: series mostly up to about 92 µM; nearly all actives have a fitted effect of over 60% in size. The method in brief:
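qHTS, 1536-well; 2500 cells/well, 5 hr 37 C; cpd 24 hr 37 C; CellTiter-Glo 30 min RT; luminescence. Tetraoctylammonium bromide pos. ctrl. AC50 via Hill eqn.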

Sequence of Pyruvate kinase PKM (Homo sapiens) (P14618 whole entry, looked up): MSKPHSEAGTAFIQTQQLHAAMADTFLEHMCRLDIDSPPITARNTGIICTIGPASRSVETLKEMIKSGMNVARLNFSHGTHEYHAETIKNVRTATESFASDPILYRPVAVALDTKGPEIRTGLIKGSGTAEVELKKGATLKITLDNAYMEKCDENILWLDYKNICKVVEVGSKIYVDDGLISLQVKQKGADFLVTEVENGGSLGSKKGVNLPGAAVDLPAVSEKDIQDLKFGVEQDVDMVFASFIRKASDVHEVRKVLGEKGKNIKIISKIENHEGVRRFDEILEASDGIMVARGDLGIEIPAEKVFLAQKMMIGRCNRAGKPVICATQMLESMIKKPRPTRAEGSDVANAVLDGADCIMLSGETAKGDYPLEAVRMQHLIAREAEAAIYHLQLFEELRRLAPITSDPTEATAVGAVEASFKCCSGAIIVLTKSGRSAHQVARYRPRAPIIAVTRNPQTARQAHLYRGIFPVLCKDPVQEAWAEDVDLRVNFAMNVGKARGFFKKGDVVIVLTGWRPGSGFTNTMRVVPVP

For the compound `CN=C(N)NCCC[C@H](N)C(=O)O`, in [1], the result was inactive.

Take `CCOc1ccccc1C(N)=O`: the compound was called inactive in assay [2], in assay [3], in [5], in assay [6], in assay [7] and in [8]. For the same compound, the result in [9], in assay [10], in assay [11], in assay [12], in assay [13] and in [14] was inactive. Besides, the outcome in [15], in [16], in assay [17], in [18], in assay [19] and in assay [20] was inactive. For the same compound, the Potency entry in assay [4] was “inactive”.

With `C/C=C/c1ccc(O)c(OC)c1`, the compound was classed as inactive in assay [2], in assay [3], in [5], in [6], in assay [7] and in assay [8]. Moreover, the compound was called inactive in assay [9], in [10], in assay [11], in assay [12], in [13] and in assay [14]. Further, the result in assay [15], in [16], in assay [17], in assay [18], in assay [19] and in assay [20] was inactive. Besides, the Potency result in assay [4] was “inactive”.

In the case of `COc1ccc(C(Cl)=C(c2ccc(OC)cc2)c2ccc(OC)cc2)cc1`, the compound was classed as inactive in assay [2], in assay [3], in assay [5], in assay [6], in [8] and in assay [9]. For the same compound, the outcome in [11], in [12], in assay [13], in assay [14], in assay [15] and in assay [16] was inactive. For the same compound, the compound was called inactive in [17], in [18], in assay [19] and in assay [20]. In addition, in assay [4], the Potency result is “inactive”.

Turning to `Oc1c(Cl)cc(Cl)c(Cl)c1Cc1c(O)c(Cl)cc(Cl)c1Cl`, the Potency in [4] is 50.1 µM (active). Moreover, the compound was called inactive in [6].

For the compound `OC[C@H]1O[C@@H]2O[C@H]3[C@H](O)[C@@H](O)[C@@H](O[C@H]4[C@H](O)[C@@H](O)[C@@H](O[C@H]5[C@H](O)[C@@H](O)[C@@H](O[C@H]6[C@H](O)[C@@H](O)[C@@H](O[C@H]7[C@H](O)[C@@H](O)[C@@H](O[C@H]8[C@H](O)[C@@H](O)[C@@H](O[C@H]1[C@H](O)[C@H]2O)O[C@@H]8CO)O[C@@H]7CO)O[C@@H]6CO)O[C@@H]5CO)O[C@@H]4CO)O[C@@H]3CO`, the compound was classed as inactive in assay [2], in assay [3], in [5], in assay [6], in assay [7] and in assay [8]. The outcome in assay [9], in assay [11], in assay [12], in assay [13], in assay [14] and in [15] was inactive. Further, the result in [16], in assay [17], in assay [18], in assay [19] and in assay [20] was inactive. The Potency entry in assay [4] was “inactive”.

As for `NC(=O)c1ccccc1O`, the compound was called inactive in assay [2], in assay [3], in [5], in [6], in assay [7] and in [8]. The outcome in assay [9], in [10], in [11], in [12], in assay [13] and in assay [14] was inactive. The call in assay [15], in [16], in assay [17], in assay [18], in [19] and in assay [20] was inactive. Further, in assay [4], the Potency result was “inactive”.

With `NCCNc1cccc2ccccc12`, the result in [2], in assay [3], in [5], in assay [6], in assay [7] and in assay [8] was inactive. Also, the call in assay [9], in assay [11], in assay [12], in assay [13], in assay [14] and in assay [15] was inactive. The outcome in assay [16], in assay [17], in assay [18], in assay [19] and in assay [20] was inactive. For the same compound, the Potency entry in [4] was “inactive”.

Take `CCOc1ccc(NC(C)=O)cc1`: the result in assay [2], in [3], in assay [5], in assay [6], in [7] and in assay [8] was inactive. The call in assay [9], in assay [10], in [11], in [12], in assay [13] and in [14] was inactive. Further, the outcome in assay [15], in assay [16], in assay [17], in assay [18], in assay [19] and in assay [20] was inactive. Besides, the Potency entry in [4] was “inactive”.
